TEAD-YAP block: TEAD-YAP interaction inhibition. HEK-TIYL cells, TEAD-Gal4/YAP UAS-luciferase luminescence. inhibition, % at 9.12 µM. 640,000 tested, 1.4% active; in the data active = inhibition above about 32%;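 also: 0% = median of test compound wells and 100% = reference inhibitor wells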
MITF primary: blocks human microphthalmia-associated transcription factor | AlphaScreen MITF homodimerization, bead proximity signal | 650,000 tested, 0.91% active | inhibition, % at 2.6 µM | O75030; in the data active = inhibition above about 50%;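 also: 0% = vehicle wells with protein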
Target sequence (O75030 whole entry, looked up): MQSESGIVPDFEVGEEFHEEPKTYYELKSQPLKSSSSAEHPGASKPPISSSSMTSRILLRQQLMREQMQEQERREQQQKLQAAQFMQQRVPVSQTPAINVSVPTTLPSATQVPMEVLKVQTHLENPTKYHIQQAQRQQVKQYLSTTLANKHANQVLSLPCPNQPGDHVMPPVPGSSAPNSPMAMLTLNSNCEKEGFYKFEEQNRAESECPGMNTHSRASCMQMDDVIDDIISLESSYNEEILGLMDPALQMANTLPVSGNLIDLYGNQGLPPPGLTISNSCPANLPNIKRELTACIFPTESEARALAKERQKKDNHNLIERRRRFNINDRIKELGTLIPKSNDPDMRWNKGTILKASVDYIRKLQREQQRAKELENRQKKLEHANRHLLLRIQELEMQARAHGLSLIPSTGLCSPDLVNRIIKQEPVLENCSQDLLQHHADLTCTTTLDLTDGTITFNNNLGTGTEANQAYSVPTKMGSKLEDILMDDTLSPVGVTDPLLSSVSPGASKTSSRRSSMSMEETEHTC
GPR151 activ: human GPR151 activation. Q8TDV0. PathHunter beta-arrestin GPR151 cells, luminescence. activation, % at 11.2 µM. 650,000 tested, 1% active. AID 1508602; in the data active = activation above about 4.9%;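 also: 0% = median of compound wells and 100% = cells with positive control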
FBW7 activator: human FBW7 E3 ligase activation, primary screen; AlphaScreen FBW7–phospho-cyclin E peptide binding, activator screen; normalized activity (activation), % at 26.1 µM; 650,000 tested, 0.13% active; AID 1259310; in the data active = normalized activity above about 1.9%;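 also: purified mutant Fbw7 with reduced substrate affinity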
GPR151 conf act: confirmation of human GPR151 activators | activation, % at 11.2 µM | GPR151 PathHunter beta-arrestin cells, luminescence, 90 min; % of EA-reagent control over plate median | 6,700 tested, under 10 active | AID 1508609 | shares compounds with GPR151 activ;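 active = mean percent activation across replicates above the confirmation screen cutoff of 4.91%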
GPR119 ag: counter-screen for GPR151 activators: effect on human GPR119; GPR119 PathHunter beta-arrestin cells, luminescence, 90 min; 0 = compound-well median, 100 = enzyme-acceptor control; 6,700 tested, 0.3% active; shares compounds with GPR151 activ; activation, % at 11.2 µM;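 active = mean percent activation in the counterscreen above 29.09%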;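 also: counterscreen on off-target GPR119 to flag nonselective hits from the GPR151 activator screen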
Numbers without * were called inactive; nt = no result given; ! = repeats disagree. Sampled rows, rich in hits. Any-hit rate of the full collection: about 3.4%.

SMILES	TEAD-YAP block	MITF primary	GPR151 activ	FBW7 activator	GPR151 conf act	GPR119 ag
Cn1c(=O)c2c(nc(Br)n2Cc2ccccc2)n(C)c1=O	11.9	-8.1	-1.2	0.0	nt	nt
CN(CCO)C(=O)c1cc(COc2cccc3cnccc23)on1	-5.0	19.1	6.7*	0.2	1.2	-2.6
CCOC(=O)C1=C(C)NC2=C(C(=O)C(C(=O)OC)C(C)C2)C1c1ccc(C)cc1 (configuration not stated)	-1.4	10.0	-1.6	0.5	nt	nt
COc1ccc2ccc(OC)c(/C=C3\NC(=O)N(Cc4ccc(Cl)cc4)C3=O)c2c1	-0.3	7.1	4.9*	0.1	0.1	6.0
COc1ccc(C)cc1NC(=O)c1sc2nc3n(c(=O)c2c1C)CCCC3	-0.4	-0.9	1.7	-0.2	nt	nt
CCCn1c(=O)c(C(=O)NNC(=O)c2ccccc2)c(O)c2ccccc21	3.5	-13.2	-0.1	-0.6	nt	nt
O=C(CN1C(=O)CCC1=O)Nc1nc(-c2ccc3c(c2)CCCC3)cs1	-5.3	9.1	0.5	0.1	nt	nt
CCC(C)Nc1c(-c2ccccc2)c(=O)c1=O (configuration not stated)	9.4	9.1	0.9	0.2	nt	nt
CCOc1cc(/C=N/NC(=O)Cn2nnc(-c3ccccc3)n2)ccc1O	16.4	6.5	0.8	0.0	nt	nt
CN1CCN(c2ccnc3c(-c4ccc(Cl)cc4)cnn23)CC1	-53.6	-9.4	-0.2	0.2	nt	nt
C=CCN1C(=O)C(CC(=O)Nc2cccc(C(C)=O)c2)SC1=Nc1ccc(OC)cc1 (configuration not stated)	4.6	-3.6	5.7*	-0.1	0.2	0.0
Cc1cccc(C(=O)N[C@H](C(=O)NNC(=O)c2ccccc2)C(C)C)c1	17.4	9.9	-0.4	0.3	nt	nt
[Zn+2].c1ccc2c(c1)-c1nc-2nc2[n-]c(nc3nc(nc4[n-]c(n1)c1ccccc41)-c1ccccc1-3)c1ccccc21	8.8	1.6	10.9*	0.8	0.5	-2.8
COc1ccc(/C=N/NC(=O)COc2ccc(Cl)cc2Cl)cc1O	3.7	2.4	9.4*	-0.1	0.2	-1.1
CC(C)CNC(=O)Cn1nnc2ccccc2c1=O	-8.8	-2.1	7.7*	-0.1	0.3	2.4
NC(=O)c1ccc(-n2c(CCC(=O)O)ccc2-c2ccc(F)cc2)cc1	-4.9	10.5	9.7*	0.1	-1.0	-10.7
O=C(NC(=S)Nc1cccc(NC(=O)c2ccco2)c1)c1ccc(F)cc1	1.9	7.3	1.6	-0.1	nt	nt
CC(C)c1ccc(N(CC(=O)N2CCN(c3ccc(F)cc3)CC2)S(C)(=O)=O)cc1	0.7	1.4	2.7	-0.1	nt	nt
COc1ccccc1N1CCN(Cc2ccc(OC)c(OC)c2OC)CC1	3.7	27.6	0.2	-0.1	nt	nt
O=C(CCCOc1ccccc1)NNC(=O)c1ccccc1	0.3	0.9	26.0*	0.2	1.1	11.3
CCOC(=O)c1ccccc1NC(=O)n1ncc2cc(Cl)ccc21	-9.2	-1.7	-0.3	-0.1	nt	nt
Cc1ccc[n+](C(C)C(=O)c2ccccc2)c1 (configuration not stated)	1.4	10.1	-0.3	-0.1	nt	nt
O=C(Cn1c(=O)[nH]c2ccsc2c1=O)NC1CCCCC1	-4.8	7.3	5.3*	0.8	-0.1	1.5
COc1ccccc1NC1CC(=O)N(c2cccc(Cl)c2)C1=O (configuration not stated)	-9.2	1.8	9.1*	-0.1	-0.4	4.5
COc1ccc(-n2nc3c(c2NC(=O)c2cccc(OC)c2)CSC3)cc1	11.7	-0.1	6.1*	-0.1	0.1	5.9
SMILES	TEAD-YAP block	MITF primary	GPR151 activ	FBW7 activator	GPR151 conf act	GPR119 ag
O=C(c1ccccc1)c1ccc(C(=O)N2CCCCC2)o1	-57.0	-5.8	6.7*	0.0	-0.6	-6.8
COc1ccccc1NC(=O)COc1ccc(C(=O)O)cc1	2.3	15.4	7.9*	0.0	-0.2	0.1
O=C(Nc1ccccc1)NC1(C(F)(F)F)Oc2ccc(Cl)cc2O1 (configuration not stated)	-1.2	4.6	5.2*	-0.3	0.0	5.3
CCOC(=O)CSc1nc2ccccc2c(=O)n1Cc1ccccc1OC	5.7	6.9	5.2*	0.2	0.4	1.1
COc1ccccc1NC(=O)c1c(O)c2c([nH]c1=O)CCCC2	-8.8	14.6	-1.1	0.1	nt	nt
CCOC(=O)C1(CCOC)CCN(Cc2ccon2)CC1	-4.2	10.4	0.9	-0.1	nt	nt
CC(=O)Nc1cccc(C(F)(F)F)c1	-3.8	-8.9	0.3	-0.1	nt	nt
CSc1ccccc1C(=O)Nc1nc(-c2ccccn2)cs1	13.8	27.6	-1.0	-2.0	nt	nt
Cc1ccc(C2C3=C(CC(C)(C)CC3=O)Nc3ccccc3N2C(=O)Cc2ccc(Cl)cc2)o1 (configuration not stated)	0.9	23.5	0.3	0.1	nt	nt
NS(=O)(=O)c1ccc(CCNC(=O)c2cc(-c3ccccc3)nc3ccccc23)cc1	3.2	-15.6	6.2*	-0.2	0.9	2.4
c1csc(-c2[nH]ncc2CNC2CCCCC2)c1	2.8	-2.6	5.1*	-0.1	-1.4	-16.5
COc1ccc(C(=O)Oc2ccc(C#N)cc2)cc1	1.2	4.6	6.7*	1.2	-1.0	-1.1
CCCNC(=O)Cn1cnc2c(nnn2-c2cc(C)cc(C)c2)c1=O	8.6	0.2	7.0*	0.0	0.2	-1.2
O=C(Cc1nc2scc(-c3ccccc3)c2c(=O)[nH]1)N1CCOCC1	2.6	0.6	11.0*	0.0	0.3	13.4
CCCCOC(=O)COc1ccc2c(CCC)cc(=O)oc2c1	8.3	-8.1	0.5	0.1	nt	nt
CC1CN(c2ccc(Br)cc2)c2nc3c(c(=O)n(CC(N)=O)c(=O)n3C)n2C1 (configuration not stated)	-7.1	0.2	10.3*	0.0	-1.7	-19.3
Cc1cc(Cl)ccc1OCC(=O)Nc1ccc(S(=O)(=O)N2CCCCCC2)cc1	5.1	-6.3	0.3	0.0	nt	nt
Cc1nc(Nc2ccc(Cl)c(Cl)c2)nc(Nc2ccc(Cl)c(Cl)c2)c1[N+](=O)[O-]	8.6	9.0	0.4	0.3	nt	nt
COc1ccccc1NC(=S)c1ccccn1	-38.3	18.4	1.3	-0.2	nt	nt
O=C(CCNc1c(N2CCCC2)c(=O)c1=O)NC1CCCCCC1	-3.9	0.6	7.2*	-0.4	0.1	2.0
COc1cccc(OC)c1C(=O)N=c1sc2cc(F)ccc2n1C	9.0	11.5	1.8	-0.1	nt	nt
CC(C)Cn1c(SCc2ccc([N+](=O)[O-])cc2)nnc1-c1ccncc1	6.4	8.4	5.9*	0.1	0.4	3.1
Cc1nnc(SCC(=O)Nc2ccc(C)c([N+](=O)[O-])c2)s1	9.4	18.4	7.3*	0.0	-1.4	-5.6

Screening results (PubChem BioAssay)
